From PubChem
D1 potentiator: Potentiators of Human D1 Dopamine Receptor: qHTS; AID 504651, 2011; D(1A) dopamine receptor (Homo sapiens), P21728; actives 0.036% (n = 360,000); potentiation, % at 10 µM; HEK293 TREx D1 cells, calcium flux, dopamine EC20 potentiation; in the data active = potentiation above about 30%; also: 0% is about no effect
D1 agonist: Allosteric Agonists of the Human D1 Dopamine Receptor: qHTS | D(1A) dopamine receptor (Homo sapiens), P21728 | HEK293 T-REx D1 cells, calcium flux, agonist mode | activation, % at 2 µM | AID 504660, 2011 | actives 1% (n = 360,000); also: 0% is about no effect
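Agonism was scored from calcium flux recorded over 180 s (1 read/s) after pintool compound addition, following a 10-cycle baseline. Cells were inducible force-coupled HEK293 TREx D1, plated overnight at 30 C and loaded with no-wash calcium dye.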
TRHR ag: qHTS for Small Molecule Agonists and Allosteric Enhancers of Human TRH Receptor: Primary Screen for Agonists; activation, % at 2 µM; TRHR cells, calcium flux fluo-8, FDSS agonist mode; AID 493084, 2011; actives 0.18% (n = 360,000); Thyrotropin-releasing hormone receptor (Homo sapiens), P34981; also: 0% is about no effect
Target sequence (P34981 whole entry, looked up): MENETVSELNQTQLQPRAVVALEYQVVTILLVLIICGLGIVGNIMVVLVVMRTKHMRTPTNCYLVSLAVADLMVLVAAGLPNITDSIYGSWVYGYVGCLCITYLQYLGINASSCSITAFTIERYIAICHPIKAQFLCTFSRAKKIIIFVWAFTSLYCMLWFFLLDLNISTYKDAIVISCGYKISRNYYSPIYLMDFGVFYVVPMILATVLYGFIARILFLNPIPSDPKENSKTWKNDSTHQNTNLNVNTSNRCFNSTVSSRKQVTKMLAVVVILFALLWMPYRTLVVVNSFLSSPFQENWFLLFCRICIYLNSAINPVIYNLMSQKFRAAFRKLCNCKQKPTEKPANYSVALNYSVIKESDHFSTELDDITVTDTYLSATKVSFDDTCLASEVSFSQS
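Agonist-mode FDSS calcium read (Ex 480/Em 530, 1 s cycles) in 1536-well TRHR cells with fluo-8 dye, after 10-cycle baseline and 23 nL compound addition; TRH at EC20 (10 nM final) added afterwards for the enhancer phase.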
TRHR enhancer: qHTS for Small Molecule Agonists and Allosteric Enhancers of Human TRH Receptor: Primary Screen for Enhancers. actives 0.66% (n = 360,000). TRHR cells, fluo-8 calcium fluorescence, EC20 TRH enhancement. AID 493056, 2011. enhancement, % at 2 µM. Thyrotropin-releasing hormone receptor (Homo sapiens), P34981; in the data active = enhancement above about 30%; also: 0% is about no effect
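Enhancer read-out: after compound pinning and an initial kinetic agonist-mode read, an EC20 of TRH (10 nM final) was injected and fluo-8 calcium signal (Ex 480/Em 530) followed at 1 s/cycle for 100 cycles in TRHR-expressing cells.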
D1 antag: Antagonist of Human D 1 Dopamine Receptor: qHTS. HEK293 TREx D1 cells, calcium flux, dopamine EC80; active compounds read low. activity change, negative = inhibition, % at 10 µM. actives 3.2% (n = 360,000). AID 504652, 2011; in the data active = activity change below about -30%; also: % is scaled to controls: 0 for no effect and ±100 for the full control effect
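Kinetic fluorescence of a calcium dye serves as the read-out. D1-expressing Hek293 Trex cells, induced overnight at 30 C, are exposed to compound for 180 s before an EC80 dopamine addition, then read 180 s further.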
Active calls of the source: *; . = no result shown; ! = not confirmed by another sample. A selection: hits, their analogues and other compounds. The true share with any hit is near 4.6%. Rule as the data show it, unless noted: active = activation above about 30%; inactive = the rest.

SMILES | D1 potentiator | D1 agonist | TRHR ag | TRHR enhancer | D1 antag
Cc1ccccc1CN1c2ccccc2-c2nc(SCC(=O)c3ccccc3)ncc2S1(=O)=O | 2 | 2 | 0 | 0 | -38*
CC(=O)Nc1ccc(NC(=O)c2cccc(Oc3ccccc3)c2)cc1 | -5 | 2 | 0 | 2 | 1
COc1ccccc1C(=O)NCCC(=O)NCC(c1ccccc1OC)N1CCCC1 (configuration not stated) | -1 | 2 | 0 | -3 | 3
CCOc1ccccc1NC(=O)Cc1csc(COc2cccc(C)c2)n1 | 1 | 68* | 3 | -5 | 1
O=C(O)CCC(=O)N1N=C(c2cccs2)CC1c1cn(-c2ccccc2)nc1-c1ccccc1 (configuration not stated) | -1 | 1 | 0 | 34* | 11
CN1CCN(CCC(=O)Nc2ccccc2)CC1 | 3 | 3 | -1 | 3 | -36*
O=C(NC1CC1)c1cc2cc(Br)ccc2s1 | -12 | 7 | 0 | -5 | -32*
COc1ccc(NS(=O)(=O)c2ccc(NC(=O)C3CCCO3)cc2)cc1 (configuration not stated) | 1 | 14 | 1 | -5 | 0
CCOC(=O)CSc1nc2sc3c(c2c(=O)n1-c1ccc(OC)cc1)CCN(C)C3 | -3 | 5 | 1 | -3 | -8
COc1ccc(/C=C(/C(=O)c2cccs2)N2C=CC=CC2=C(C#N)C#N)cc1 | -7 | 1 | 1 | -1 | -24
O=C(Nc1ccc(Oc2cccnc2)cc1)C1CCN(Cc2cccc(Cl)c2)CC1 | -12 | 49* | 1 | 2 | -37*
Nc1c(C(=O)NCCN2CCOCC2)c2nc3ccccc3nc2n1-c1cccc(F)c1 | -11 | 1 | 0 | -1 | -48*
O=C(c1ccc2c(c1)N(Cc1ccc(Cl)cc1)C(=O)c1ccccc1S2=O)N1CCC(Cc2ccccc2)CC1 (configuration not stated) | -2 | 4 | 0 | -9 | 2
CCC(C)NC(=O)C1CCN(C(=O)c2cc3sccc3n2Cc2ccc(Cl)cc2)CC1 (configuration not stated) | -5 | 8 | 0 | -4 | -40*
O=C(CSc1nnc(CNC(=O)c2c(F)cccc2Cl)o1)Nc1ccc2c(c1)OCO2 | 0 | 2 | 1 | 15 | -14
CC1CCN(S(=O)(=O)c2cc(C(=O)NCCc3ccccc3)n(C)c2)CC1 | -5 | 2 | -1 | -2 | 8
COc1ccc(C2=NOC(C(=O)NCc3cccnc3)C2)cc1 (configuration not stated) | -7 | 2 | 0 | -7 | 2
COc1ccc(Cl)cc1NC(=O)NCc1ccc2c(c1)OCO2 | -11 | 10 | 0 | -3 | -33*
Cc1ccc(-n2c(=O)c3ccc(C(=O)NCc4ccco4)cc3n(CC(=O)Nc3ccc(C)c(F)c3)c2=O)cc1 | -4 | 5 | 2 | 4 | -8
CCOc1ccc(OCc2ccc(C(=O)N3CCCC(C)C3)cc2)cc1 (configuration not stated) | 2 | 10 | 0 | 4 | -30*
COc1ccc(OC(=O)c2nc(SCc3ccc(C)cc3)ncc2Cl)cc1 | 1 | 17 | 3 | -2 | -6
COc1ccccc1CNc1ccc(-c2nc(-c3cccnc3)no2)cc1[N+](=O)[O-] | 0 | 3 | 2 | -2 | 4
O=C(CSc1ncnc2sccc12)Nc1ccccc1 | -9 | 7 | -1 | -6 | -61*
N=c1n(CC(=O)c2cccs2)c2ccccc2n1Cc1ccccc1 | -10 | 47* | 2 | -7 | -22
Cc1cccc(CNC(=O)c2ccc(C)c(-n3c(C)nc4cccnc43)c2)c1 | -2 | -1 | -1 | -1 | 1
SMILES | D1 potentiator | D1 agonist | TRHR ag | TRHR enhancer | D1 antag
Cc1ccccc1-c1noc(-c2ccccc2OCC(=O)Nc2ccccc2[N+](=O)[O-])n1 | 0 | -1 | 0 | -5 | -63*
CCN1C(=O)C(Cc2nc3ccccc3c(=O)n2-c2ccc(OC)cc2)c2ccccc21 (configuration not stated) | -2 | -1 | 1 | -2 | 8
O=C(COc1ccc2ccc(=O)oc2c1)N1CC[C@@]2(O)CCCC[C@H]2C1 | -10 | 0 | 0 | -3 | -49*
CCCOC1CCCN(C(=O)c2cc(COc3c(F)cccc3F)on2)C1 (configuration not stated) | 2 | 1 | 0 | 5 | 7
COc1ccc(NC(=O)NCCCN2CCc3ccccc3C2)cc1 | -8 | 0 | 0 | -4 | 18
O=[N+]([O-])c1ccc(S(=O)(=O)c2ccccc2)nc1 | -14 | 0 | -1 | -7 | -40*
O=C(NCCS(=O)(=O)c1ccc(Br)cc1)c1ccccc1 | -3 | 1 | 0 | 2 | -12
CCCNC(=O)c1c(N)n(-c2cccc(OC)c2)c2nc3ccccc3nc12 | -8 | 1 | 3 | -4 | -14
C=CCSc1nnc(N2C(=O)C(O)=C(C(=O)c3ccco3)C2c2ccccc2F)s1 (configuration not stated) | -2 | 27 | 12 | 1 | 15
N#C/C(=C\c1ccc(Br)cc1)c1nc(-c2cc3cc(Br)ccc3oc2=O)cs1 | 0 | -2 | 0 | -4 | -12
COc1cccc(N2CCN(C(=O)c3cnn(-c4ccccc4Cl)c3C3CCN(C(=O)OC(C)(C)C)CC3)CC2)c1 | -5 | 1 | 0 | -6 | -49*
O=C(CN1C(=O)NC2(CCCC2)C1=O)Nc1cc(S(=O)(=O)N2CCOCC2)ccc1OCC(F)(F)F | -1 | 2 | 0 | -7 | -50*
Cc1ccccc1OCC(O)CN1CCN(CC(O)COc2ccccc2C)CC1 (configuration not stated) | -12 | 54* | 0 | -2 | 3
CCOC(=O)CSC1=C(C#N)C(c2ccccc2)C(C(C)=O)=C(C)N1 (configuration not stated) | 1 | 0 | 0 | -4 | -31*
COc1ccc2c(c1)c1c(c(=O)n(CCc3ccccc3)c(=O)n1Cc1ccc(F)cc1)n2C | -2 | 2 | -1 | 14 | 14
Cc1ccc(NC(=O)Cn2c(-c3nonc3N)nc3ccccc32)cc1C | -1 | 2 | 3 | -5 | -9
O=C(NCc1ccncc1)c1ccc(Br)o1 | -2 | 3 | 1 | 8 | -10
Cc1ccc(CCNc2ncnc3onc(C)c23)cc1 | -8 | 22 | -1 | -9 | -36*
S=c1[nH]nc(COc2ccccc2)n1/N=C/c1ccncc1 | 0 | -2 | 0 | -4 | .
COc1ccc(CC(=O)Nc2c(C(=O)N3CCN(c4ccccc4)CC3)oc3ccccc23)cc1OC | -4 | -1 | 0 | -3 | -31*!
Cc1cc(NC(=O)CSc2nnc(NC(=O)C3CC(=O)N(c4ccccc4)C3)s2)no1 (configuration not stated) | -8 | 3 | 0 | -3 | -46*
COc1cc2cc(C(=O)O)n(C)c2c(OC)c1OC | -3 | 6 | 1 | 14 | -37*
